Experimental data published in the supplement of paper PMC6555819.

Key:
Assay in all cases: PBM binding z-score (relative to random genomic background probes); higher = stronger binding; sequences stand for … in GC…GCGATTGACAGCGTAGAATGAAGG
[1] = tested on: RARb homodimer (NR concentration 270 nM)
Outline: (§1)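 Antibodies against each partner of ligand-free nuclear receptor dimers (one per run) detected binding on custom Agilent 4×180K protein-binding microarrays after 1 h incubation. The double-stranded probes had 34-nt variable regions carrying direct-repeat seeds, single-nucleotide variants, half-site ablations and random human genomic background sequences. Binding z-scores, from regression-normalized fluorescence, use the random background probes as reference.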

[2] = tested on: RARg:RXRa (NR concentration 270 nM, RXRa partner concentration 90 nM)
Outline: as §1

[3] = tested on: RARg homodimer (NR concentration 270 nM)
Outline: as §1

[4] = tested on: RXRa DBDmut IVT, anti-RXR (DBD mutation: RXRa K156A/R161A, NR concentration 90 nM)
Outline: as §1

[5] = tested on: RXRa homodimer (NR concentration 180 nM)
Outline: as §1

[6] = tested on: THRa:RXRa (NR concentration 90 nM, RXRa partner concentration 90 nM)
Outline: as §1

[7] = tested on: THRa homodimer (NR concentration 90 nM)
Outline: as §1

[8] = tested on: VDR homodimer (NR concentration 270 nM)
Outline: as §1

Sequence | PBM binding z-score [1] | PBM binding z-score [2] | PBM binding z-score [3] | PBM binding z-score [4] | PBM binding z-score [5] | PBM binding z-score [6] | PBM binding z-score [7] | PBM binding z-score [8]
GGAACGAGAGCAAGTTGATAGCAGAGTTTGATGG | -0.683 | -0.186 | -0.0143 | 0.292 | 0.0687 | -0.547 | -1.15 | -0.0204
GCTAGGAGGACAAGGTCAGAGCTTTGTCCGTAGA | 3.1 | 3 | 3.49 | 0.861 | 2.29 | 2.83 | 1.21 | 0.639
CGTCAAAGTTTAACTAAGGTAACGTAAAGCACGC | 1.7 | 1.51 | 1.92 | 1.68 | 0.784 | 4.66 | 1.99 | 0.79
CCTAGCAGGCCAGTCTGGGTCACTCAAGGCTTGA | 2.01 | 1.09 | 1.2 | -0.216 | 1.05 | 3.14 | 0.462 | -0.0969
CCTACTGGGCCATTCAGAGGTCGTTGATCATATG | 1.58 | 1.55 | 0.872 | 0.268 | 1.05 | 1.28 | 0.339 | 2.12
GCTGCTAGGTCAACTCATGGTCAGCTAAAGCTCG | 3.69 | 5.16 | 5.42 | 1.45 | 2.86 | 3.17 | 1.15 | 0.269
ATCTCTAGGTAAAGTTAGTTCAGTGAATGCAAAT | 0.802 | 0.673 | 0.531 | 0.563 | 0.331 | 1.94 | 0.737 | 1.35
TAGCCTAGGTCAGATCGGGCCAATATACGCTATA | 2.28 | 2.9 | 3.4 | -0.355 | 1.51 | 4.32 | 0.165 | -0.261
CTCGAAAGGTCGTACTCAGGTGAGTATACCAAAC | 2.52 | 4.96 | 3.87 | 2.42 | 4.91 | 3.89 | 0.987 | 1.47
GATACAGGGTCAGCTAGTGGCCAGAGTATGGAAA | 2.79 | 4.73 | 4.32 | 1.25 | 3.81 | 2.46 | 0.162 | 0.556
ATCGAAAGGTCGAAGGTAAGTATACCCACCCGAA | 2.18 | 3.86 | 3.99 | 0.89 | 4.24 | 1.86 | 0.0677 | 0.843
CCGACTGGGCCAAGGTCATTGATCAGTCAAAGCA | 3.28 | 3.72 | 3.11 | 1.4 | 3.09 | 3.46 | 2.09 | 3.33
GCAGACAGGTGAAACGCAGGTAACTCAGGGTGGC | 0.13 | 0.712 | 0.0344 | -0.777 | 0.519 | 1.42 | -0.615 | -0.666
ACTAGTTCGTCAGCTGAGGTCACACACAATTCGG | 4.27 | 4.08 | 3.93 | 3.38 | 4.37 | 4.66 | 5.07 | 4.73
CCTCGGAGGACAGAAGGTCGGAGCTGTCCGCTTT | 1.03 | 0.91 | 0.81 | -0.0663 | -0.268 | 0.396 | -0.577 | -0.651
ACTAGCAGGCCATGGGTCACTCAAGATTAGTCCG | 2.1 | 1.88 | 2.07 | -0.507 | 1.75 | 1.42 | -0.31 | -0.0856
CGAAAGAGGGCATGAGTTGATAGCAAATGCCGAT | 1 | 1.76 | 1.96 | 1.67 | 1.27 | 0.416 | -0.334 | 1.1
